The source made the active and inactive calls. How the source made its calls: active means hit-call score of the fitted dose curve at least 0.9, where 1 is the maximum; inactive means score below 0.9.

The nature of this assay: ATG_M_32_CIS: Attagene CIS-FACTORIAL HepG2 Assay for M32 Transcription Factor (Internal Marker) (AID 2282949).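 Further: background control marker of the multiplexed CIS panel rather than a real target.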 The following applies: HepG2 Attagene cis-factorial M32 reporter, mRNA; actives raise or lower the signal. Here is the method:
ATG_CIS is a cell-based, multiplexed-readout assay that uses HepG2, a human liver cell line, with measurements taken at 24 hours after chemical dosing in a 24-well plate.ATG_M_32_CIS is one of 52 assay component(s) measured or calculated from the ATG_CIS assay. It is designed to make measurements of mRNA induction, a form of inducible reporter, as detected with fluorescence intensity signals by Reverse transcription polymerase chain reaction (RT-PCR) and Capillary electrophoresis technology.Data from the assay component ATG_M_32_CIS was analyzed into 1 assay endpoint. This assay endpoint, ATG_M_32_CIS, was analyzed with bidirectional fitting relative to DMSO as the negative control and baseline of activity. Using a type of inducible reporter, measures of mRNA for gain or loss-of-signal activity can be used to understand the background control at the transcription factor-level as they relate to the gene . Furthermore, this assay endpoint can be referred to as a secondary readout, because this assay has produced multiple assay endpoints where this one serves a background control function. To generalize the intended target to other relatable targets, this assay endpoint is annotated to the background measurement intended target family, where the subfamily is internal marker.
Human liver HepG2 cells are transiently transfected with multiple reporter transcription units (MRTUs) in 6-well plates using FuGene 6 reagent (Roche; 3 ml FuGene/1 mg DNA). The MRTU constructs are regulated by a cis-regulating element (promoter). […] A major difference between the CIS and TRANS system is that in CIS activities of endogenous TFs are measured, whereas the TRANS assay evaluates changes in activities of exogenous, chimeric NR-Gal4 proteins. […] At the end of 24 hour incubation, total RNA was isolated using TriZol reagent (Invitrogen). The isolated RNA is then reverse-transcribed using oligo(dT) primer and Mo-MLV reverse transcriptase (Invitrogen) with DNAse I (Ambion) treatment for 30 min. The one-tenth of the produced cDNA was amplified by PCR using Taq DNA polymerase (Invitrogen) and two reporter sequence-specific primers. The PCR products were fluorescently labeled by primer extension with 6-arboxyfluorescein (6-FAM) 5'-labeled reporter sequence-specific primer (2 min at 95 C, 20 s at 68 C and 10 min at 72 C) and these products were digested with 5U of HpaI (New England Biolabs) for 2h at 37 C. The fragments were purified using Qiaquick PCR columns (Qiagen), analyzed on an ABI 3130xL genetic analyzer (Applied Biosystems) with peak positions identified by using a set of X-rhodamine (ROX)-labeled MapMarker1000 molecular weight standards (BioVentures). The raw capillary electrophoresis data was processed using Attagraph software (Attagene).
For the compound `CC1=CCC2C(=O)OC(=O)C2C1` (stereo not given), the result was inactive. As for `CCCCCCCCCc1ccc(OCCO)cc1`, the AC50 is 21.7 µM (active). As for `CCN(CC)c1ccc(C=O)cc1`, the result was inactive. Same read-out and setting: the entry for `Cc1cnccn1` is “inactive”.

In the case of `OC(O)C(F)(F)C(F)(F)F`, the compound was classed as inactive. Take `CCc1ccc(C)nc1`: the call was inactive.

Regarding `N#Cc1ccccc1O`, the compound was classed as inactive. On to `FC(F)(F)C(F)(F)C(F)(F)C(F)(F)C(F)(F)C(F)(F)C(F)(F)CCI`, for which the compound was classed as inactive.

With `CCC(Cc1c(I)cc(I)c(N)c1I)C(=O)O` (stereo not given), the result was inactive. On to `C[C@]12CC[C@H]3C(=CCc4cc(O)ccc43)[C@@H]1CCC2=O`, for which the outcome was inactive. `CCCCCCCC/C=C\CCCCCCCC(=O)OCC(O)CO` (stereo not given): the call was inactive. Turning to `CC(C)=CCCC(C)O` (stereo not given), the result was inactive. Same read-out and setting: the entry for `OCC(O)CC(F)(F)C(F)(F)C(F)(F)C(F)(F)F` (stereo not given) is “inactive”; for `Cc1cc(O)c(C(C)(C)C)cc1C(C)(C)C` it is “inactive”; for `OCCCc1cccnc1` it is “inactive”. For the compound `O=C(F)C1(F)C(F)(F)C(F)(F)C(F)(F)C(F)(F)C1(F)F`, the result was inactive. For `Cc1cc(C)c(O)c(C(C)(C)C)c1`, the outcome was inactive. `CC(O)C#CC(C)O` (stereo not given): the outcome was inactive. For the compound `CCCCCCCCCCCCCC[P+](CCCC)(CCCC)CCCC`, the outcome was inactive. On to `C=C(C)C(=O)OCC(F)(F)C(F)(F)C(F)(F)C(F)F`, for which the compound was called inactive. Regarding `OCC1CCCO1` (stereo not given), the outcome was inactive. With `CC(=O)C=O`, the compound was called inactive. On to `COCCC(=O)OC`, for which the call was inactive. In the case of `CC(C)OC=O`, the compound was called inactive.

For `FC(F)(F)C(F)(F)C(F)(F)CC1CO1` (stereo not given), the result was inactive.

As for `CO[Si](CCCOCC1CO1)(OC)OC` (stereo not given), the compound was called inactive. With `Oc1ccc2c(c1)CCC2`, the call was inactive. In the case of `CCC(C)CO` (stereo not given), the outcome was inactive. On to `CC(C)(C)C(=O)C1C(=O)c2ccccc2C1=O`, for which the result was inactive. On to `Nc1cc([N+](=O)[O-])cc(Cl)c1O`, for which the result was inactive. On to `OCC(F)(F)C(F)(F)C(F)(F)C(F)(F)C(F)(F)C(F)(F)CO`, for which the result was inactive. On the same count and under the same terms, the entry for `CCCCCCCCCCCCCCCCC` is “inactive”. Consider `CCCCOC(=O)C(C)O` (stereo not given), for which the call was inactive. As for `O=C1OC(=O)c2ccc3c4c(ccc1c24)C(=O)OC3=O`, the result was inactive.

As for `NCC(F)(F)C(F)(F)C(F)(F)C(F)(F)C(F)(F)C(F)(F)C(F)(F)C(F)(F)F`, the compound was classed as inactive. As to `CCOC(OCC)OCC`, the compound was classed as inactive. For `CCN=C1C=CC(=C(c2ccc(N(CC)CC)cc2)c2ccc(N(CC)CC)cc2)c2ccccc21`, the outcome was inactive.

As to `CCN(CC)c1ccc(C=O)c(O)c1`, the call was inactive.

In the case of `CCOC(=O)C1CC(=O)C(=C(O)C2CC2)C(=O)C1` (stereo not given), the compound was called inactive. Regarding `CCc1cccc(C)c1N(C(=O)C(=O)O)C(C)COC` (stereo not given), the call was inactive.

The term AC50 denotes the midpoint of the concentration-response curve, whichever way the signal moves.

The values are drawn from PubChem BioAssay (EPA / NIEHS).
